Screening results (PubChem BioAssay)
VACV mCherry inh = qHTS for Stage-Specific Inhibitors of Vaccinia Orthopoxvirus: mCherry Reporter Primary qHTS; Vaccinia virus mCherry reporter infection, fluorescence; Potency, µM (top dose mostly 36.5 µM), for the others: top-dose activity change, negative = inhibition, hits mostly inhibitors; 0.63% of 310,000 active; calls by dose curve; tested in A549 cells; also: potency is read from the fitted curve at half-maximal effect; nearly all actives have a fitted effect of over 35% in size
HCMV inh = qHTS Assay for inhibitors of the human cytomegalovirus (HCMV); 4.5% of 410,000 active; activity change, negative = inhibition, % at 57.5 µM; HFF cells, HCMV-luciferase reporter, 72 h; active compounds read low; in the data active = activity change below about -60%; inconclusive = no clear call, values can overlap the other calls; inactive = above about -39%
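Two-dose cell screen: HFF monolayers treated with compounds and infected with luciferase-expressing HCMV at 1 PFU/cell, 72 h at 37C, then lysed for luciferase measurement.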
Lassa entry inh = qHTS for Inhibitors of binding or entry into cells for Lassa Virus; Potency, µM (series often up to 37.9 µM), without a hit: top-dose activity change, negative = inhibition, most hits filed as inhibitors; AID 540256, 2011; 1.2% of 300,000 active; Lassa virus pseudotype entry inhibition, cell reporter; calls by dose curve; tested in HEK293 cells; also: potency is read from the fitted curve at half-maximal effect; nearly all actives have a fitted effect of over 50% in size
VACV Venus inh = qHTS for Stage-Specific Inhibitors of Vaccinia Orthopoxvirus: Venus Reporter Primary qHTS. Vaccinia virus Venus reporter expression, fluorescence. Potency, µM (series often up to 36.5 µM), for the others: at the highest dose activity change, negative = inhibition, actives largely listed as inhibitors. 0.46% of 330,000 active; calls by dose curve; tested in A549 cells; also: potency is read from the fitted curve at half-maximal effect; nearly all actives have a fitted effect of over 30% in size
FMDV antiviral = High Throughput Screening for Foot and Mouth Disease Virus Antivirals | FMDV antiviral cell-based qHTS | Potency, µM (doses to about 57.9 µM), for inactives: at the highest dose activity change, negative = inhibition, actives largely listed as inhibitors | AID 1159524, 2015 | 1.2% of 410,000 active; calls by dose curve; tested in HEK293T cells; also: read-out not given here; potency is read from the fitted curve at half-maximal effect; nearly all actives have a fitted effect of over 45% in size
MARV entry inh = qHTS for inhibitors of binding or entry into cells for Marburg Virus; Marburg virus pseudotyped entry inhibition, cell reporter; Potency, µM (highest dose often 37.8 µM), for the others: at the highest dose activity change, negative = inhibition, usual class: inhibitors; 1.8% of 300,000 active; calls by dose curve; tested in HEK293 cells; also: potency is read from the fitted curve at half-maximal effect
* marks the source's active call; other numbers are inactive results; i = inactive; ? = inconclusive; . = no result given; ! = a repeat was not active; [ ] = another dose, or the depositor's remark. Shown are actives, neighbours in structure and some others; about 6.5% of the full set was active somewhere. % is scaled to controls: 0 for no effect and ±100 for the full control effect.

SMILES | VACV mCherry inh | HCMV inh | Lassa entry inh | VACV Venus inh | FMDV antiviral | MARV entry inh
Cn1nnc2cc(NC(=O)Nc3ccccc3F)ccc21 | -4% | 40 | . | -10% | 1% | .
COc1ccccc1C(=O)Nc1sc(Nc2ccccc2)nc1C(N)=O | -15% | 50 | ? | -9% | -7% | .
CCN(CC)C(=O)CSc1nc2cc3c(cc2c(=O)n1Cc1ccc(C(=O)NCCc2ccc(OC)c(OC)c2)cc1)OCO3 | -12% | -83* | -10%[46.1 µM] | -11% | 1% | .
CCc1ccc(NC(=O)[C@H](Cc2c[nH]c3ccccc23)NC(=O)[C@@H]2Cc3ccccc3CN2)cc1 | 5µM* | . | . | 12% | 8% | .
COc1ccc(/C=N/NC(N)=S)cc1 | 6.3µM* | 13 | 1% | 5.6µM* | 4% | 9%[46.1 µM]
C=CCOC(=O)C(C(C)=O)[C@@H](NC(=O)OC)c1ccc(Cl)cc1 (some centres not stated) | . | . | . | . | . | -10%[14.2 µM]
NC(=O)c1ccc(N2CCCCCC2)c([N+](=O)[O-])c1 | i | -60* | ? | -12% | -9% | 12%[46.1 µM]
C[n+]1c(-c2ccccc2)cc2c(=Cc3ccc([N+](=O)[O-])cc3)c3ccccc3n21 | i | -101* | 10µM* | 233% | ? | ?
COc1ccc(N/C=C2\C(=O)CCc3c2oc2cc(Cl)c(O)c(Cl)c32)cc1 | . | -62* | . | . | -24% | .
CC(=O)[C@@]1(O)CC[C@H]2[C@@H]3C=C(Cl)C4=CC(=O)[C@@H]5C[C@@H]5[C@]4(C)[C@H]3CC[C@@]21C | -12% | . | . | -7% | -10% | .
Nc1cccc2c1C(=O)N(C(=O)c1ccco1)C2=O | i | 0 | 16%[46.1 µM] | -2% | -15% | 3%[46.1 µM]
Cc1onc(-c2ccccc2Cl)c1C(=O)N(C)C1CCCCC1 | ? | -66* | . | -25% | -8% | .
O=[N+]([O-])c1cccc(NC(=S)N2CCN(c3ccccn3)CC2)c1 | -18% | -65* | ? | -10% | -3% | ?
COc1ccc(CCNc2c3ccccc3nc3ccccc23)cc1OC | -11%[7.34 µM] | -102* | ? | -7%[7.34 µM] | -20% | ?
COC(=O)CCCC(=O)N1CCOCCN(C(=O)CCCC(=O)OC)CCOCC1 | . | -101* | 18% | -12% | -15% | 3%[46.1 µM]
COc1ccccc1C1=NNC(=Nc2cccc(S(=O)(=O)N(C)C)c2)SC1 | ? | -80* | ? | -13% | ? | 7.1µM*
Cc1ccc(-n2c(-c3ccco3)nc3c(cnn3-c3ccccc3C)c2=O)cc1 | -8% | -61*! | ? | -9% | ? | -7%[46.1 µM]
Cc1ccc(OCC(=O)Nc2ccc3nn(-c4ccc(C)cc4)nc3c2)cc1 | -4% | 96 | ? | 9% | 40% | ?
COc1c(C)cc(C(=O)C2CCCN(Cc3ccccn3)C2)cc1C (configuration not stated) | -10% | -65* | -26%[46.1 µM] | -6% | -22% | ?
COC1=C(Br)C(=O)c2nc(C)ccc2C1=O | -6% | 12 | . | -24% | 40µM* | .
COC(=O)c1cc(=O)n(Cc2ccc3c(c2)OCO3)c(=Nc2ccc(F)c(Cl)c2)s1 | 14% | 33 | . | 7% | ? | 1%
CCOC(=O)C1(Cc2ccccc2C)CCCN(S(=O)(=O)c2cccnc2)C1 (configuration not stated) | -10% | -93* | -16% | -9% | -23% | ?
COc1ccc(C2CC3(CC(C)(C)NC(SC)=N3)Oc3cc(O)cc(C)c32)cc1 (configuration not stated) | ? | -76* | 18µM* | -24% | -25% | 10µM*
N/C(Cc1ccc([N+](=O)[O-])cc1)=N\OC(=O)COc1ccccc1Cl | -12% | -102* | 6% | 4% | 20% | 21%
CC[N+]12CCC(CC1)C(=C(c1ccccc1)c1ccccc1)C2 | -11% | -61* | 16% | -7% | -24% | -7%
SMILES | VACV mCherry inh | HCMV inh | Lassa entry inh | VACV Venus inh | FMDV antiviral | MARV entry inh
NC(=S)N/N=C/c1c(O)ccc2ccccc12 | . | ? | . | . | 2% | .
COC(=O)C1=C(C)N(Cc2ccccc2)C(=NCc2cc(OC)c(OC)c(OC)c2)NC1c1cccc(F)c1 (configuration not stated) | . | . | ? | . | . | -17%[14.2 µM]
O=C1CCN(Cc2ccccc2)CCN1CCO | i | ? | . | -13% | -5% | .
Cc1ccc(Nc2c3c(nc4nncn24)CCC3)c(C)c1 | -17% | -28 | 0%[46.1 µM] | -11% | -19% | -15%[46.1 µM]
CCOc1cccc(C2C=C(c3ccc4c(c3)OCO4)NC(c3cccc(Br)c3)N2)c1O (configuration not stated) | 21% | . | . | -16% | . | .
CCOC(=O)C1(C(F)(F)F)N=C(C(F)(F)F)Nc2cc(C)c(C)cc21 (configuration not stated) | i | -38 | -5% | -17% | -22% | ?
Cc1ccccc1CN1CCc2c(OCC(=O)N3CCCc4ccccc43)cccc2C1=O | -22% | -62* | ? | ? | 40µM* | ?
CCOC(=O)CSC1=C(C#N)[C@H](c2ccc(OC)cc2)C2=C(CC(C)(C)CC2=O)N1 | . | . | . | . | . | -13%
COc1ccc(CCn2c(O)c(C=Nc3ccc(F)cc3)c(=O)[nH]c2=O)cc1OC | . | -12 | . | . | 32µM* | .
COc1ccc(NC(=O)Cn2c(=O)nc(-c3ccccc3)c3ccccc32)cc1OC | -2% | -23 | 4%[46.1 µM] | -24% | 7% | .
CC(C)(C)c1nnc(N/N=C/c2ccccc2)n(N)c1=O | -6% | -8 | -4% | -18% | -25% | ?
COc1ccccc1Cc1nc2ccccc2nc1SCC(=O)NCc1ccccc1Cl | -2% | 11 | 2%[46.1 µM] | -25% | 7% | .
O=C(NCCCN1CCCC1)c1cc2c(Cl)nc3ccccc3c2s1 | i | -35 | ? | ? | -2% | 10µM*
COc1ccc2c(CNC3CCC(C)CC3)c(C(=O)O)n(Cc3ccc(F)cc3)c2c1 (configuration not stated) | 1% | -9 | 1%[46.1 µM] | 1% | -2% | .
O=C(CCCSc1ccccc1)Nc1nc(-c2ccco2)c(-c2ccco2)s1 | i | 25 | ? | -8% | 0% | ?
COc1ccc(N(C(=O)c2ccccc2)S(=O)(=O)c2ccc3c(c2)n(C)c(=O)n3C)cc1 | -17% | -1 | -20%[46.1 µM] | -18% | -13% | 5%[46.1 µM]
Cc1c(P(=S)(c2ccccc2)c2ccccc2)[n+]2ccccc2n1C | . | -64* | . | . | -18% | .
Cc1ccc(NC(=O)COC(=O)c2ccccc2-c2nc3ccccc3s2)c(C)c1 | . | -68* | -12% | . | -24% | 25%
